The text below walks through data of patent publication US20250354175, “ATTP MV4-DERIVED SITE-SPECIFIC RECOMBINATION AND ITS USE FOR INTEGRATION OF SEQUENCE OF INTEREST” (INSTITUT NATIONAL DE RECHERCHE POUR L'AGRICULTURE, …, published 2025).

In the experiment the target is T1, mv4Int (369 aa integrase) (Lactobacillus delbrueckii bacteriophage …).
T1 chain: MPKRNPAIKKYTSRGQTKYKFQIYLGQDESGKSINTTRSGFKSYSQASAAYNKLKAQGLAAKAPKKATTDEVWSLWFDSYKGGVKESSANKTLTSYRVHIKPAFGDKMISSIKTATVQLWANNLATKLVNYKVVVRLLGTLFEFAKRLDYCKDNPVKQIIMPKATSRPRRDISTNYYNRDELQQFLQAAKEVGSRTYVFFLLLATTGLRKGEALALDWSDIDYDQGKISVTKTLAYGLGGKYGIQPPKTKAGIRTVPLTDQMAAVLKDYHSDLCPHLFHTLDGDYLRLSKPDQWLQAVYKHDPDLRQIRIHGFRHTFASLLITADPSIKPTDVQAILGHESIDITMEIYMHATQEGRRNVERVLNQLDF
As to the kind of experiment: cleavage_in_vitro; recombination with attP sharing same overlap. The following applies: tags: expressed from pET15b; label: Cy3; dsDNA, one strand shown.

Consider TCAAATAAGGTTTTCTCCTTAATAAGGTCAAATGGTATC, for which the binding signal was determined as 15 fold decrease vs WT.
